Experimental data published in ChEMBL document CHEMBL3988442, “University of Dundee, Small-Polar-MMV Screening Library” (2021).
Screen size: about 48,000 compounds; about 13,000 (27%) showed an effect of 50% or more. This is one part of the list.

system: Wolbachia pipientis; assay: Anti-Wolbachia Cell-Based Screen; type: functional; parameters: scale not given: in the data most compounds retested in dose-response had high values; settings: 5 µM

Point of comparison: `CCCn1cc(-c2ccnc(NC3CCc4ccccc4C3)n2)c(C)n1` (configuration not stated), “Percent Effect” value 0.5444%. Against it:
- CCc1ncncc1C(=O)NCCNc1ncnc2sccc12 — lower, -23.73%
- COCC(=O)N1CC[C@@H]2O[C@H](COCc3csc(C)n3)CC[C@@H]21 — higher, 4.421%
- Cc1nc(COC[C@@H]2CC[C@H]3[C@H](CCN3C(=O)C3CC3)O2)cs1 — lower, -1.141%
- CCOC[C@H]1CC[C@H]2[C@H](CCN2C(=O)c2cnccn2)O1 — higher, 103.2%
- Cc1nc(COC[C@H]2CC[C@H]3[C@H](CCN3C(N)=O)O2)cs1 — lower, -9.234%
- CCOC[C@@H]1CC[C@H]2[C@H](CCN2C(=O)c2cnccn2)O1 — higher, 112.7%
- CCOC[C@@H]1CC[C@H]2[C@H](CCN2S(=O)(=O)Cc2ccccc2)O1 — lower, -7.135%
- CN(C)C(C(=O)N1CCC(C#N)CC1)c1ccccc1F (configuration not stated) — lower, -0.3171%
- CCN1C[C@H]2C3(CCN(C(C)=O)CC3)CC[C@@]2(C(=O)N(C)C)C1.O=C(O)C(F)(F)F — higher, 6.202%
- c1cncc(-c2nc(C3CC3)ncc2-c2ccnc(N3CCCC3)n2)c1 — higher, 90.28%
- Cc1ncc(-c2ccnc(N3CCC[C@@H]3CO)n2)c(-c2cccnc2)n1 — higher, 102.7%
- Cc1noc(-c2ccc(N3CCC[C@H]3CO)nc2)n1 — higher, 4.962%
- O=c1cc(-c2cccnc2)nc(-c2ccc(CN3CC[C@@H](O)C3)cc2)[nH]1 — higher, 3.03%
- Cc1ncc(-c2ccnc(N3CC[C@H](O)C3)n2)c(-c2cccnc2)n1 — higher, 109%
- Cc1ncc(-c2ccnc(NC3CC3)n2)c(-c2cccnc2)n1 — higher, 88.62%
- COc1ccnc(N2CCCN(c3nc(C4CC4)ns3)CC2)n1 — higher, 2.276%
- Cc1ncc(-c2ccnc(N3CCCCCC3)n2)c(-c2cccnc2)n1 — lower, -6.559%
- COc1ccccc1Oc1ncccc1CNC(=O)CN1CCCC1=O — lower, -22.72%
- O=C(Nc1ccccc1)N1CCC(N2Cc3ncccc3C2=O)CC1 — lower, -2.29%
- CSC1(CNc2ncc(Br)cn2)CCOCC1 — lower, -8.791%
- COc1ccccc1C(=O)N(Cc1nc(C)cs1)CC1CCCO1 (configuration not stated) — lower, -4.042%
- CCC[C@H]1CN(CCS(C)(=O)=O)C[C@@H]1NC(=O)c1cccnn1 — higher, 3.679%
- COc1ccsc1C(=O)Nc1cc(Cl)c(=O)n(C)c1 — lower, -0.9546%
- O=C(NCCCOC1CCOC1)NC(C1CC1)C1CC1 (configuration not stated) — lower, -5.056%
- CCCc1nc(C)c(CN2CC3(CCOC3)CCC2=O)s1 (configuration not stated) — lower, -4.631%
- COc1ccc(-c2nc(CC(=O)N(C)CCC#N)cs2)cc1OC — lower, -11.11%
- CCN(CC)[C@@H]1CN(C(=O)c2ccnnc2)[C@@H]2CCCO[C@H]12.O=C(O)C(F)(F)F — lower, -6.627%
- CN(Cc1cncnc1)[C@@H]1CN(C(=O)C2CC2)[C@@H]2CCCO[C@H]12.O=C(O)C(F)(F)F — higher, 103.9%
- CN(Cc1cncnc1)[C@H]1CN(C(=O)c2ccco2)[C@@H]2CCCO[C@@H]21 — higher, 83.44%
- CN(C)C(=O)CO[C@@H]1CN(Cc2ccccc2)[C@@H]2CCCO[C@@H]21 — lower, -2.745%
- CCCS(=O)(=O)N1C[C@H](N(C)Cc2ccco2)[C@@H]2OCCC[C@@H]21.O=C(O)C(F)(F)F — lower, -9.069%
- CCN(CC)[C@@H]1CN(C(=O)c2ccc(C#N)cc2)[C@@H]2CCCO[C@H]12.O=C(O)C(F)(F)F — lower, -2.681%
- CN(Cc1cncnc1)[C@@H]1CN(C(=O)c2ccco2)[C@@H]2CCCO[C@H]12.O=C(O)C(F)(F)F — higher, 99.89%
- COCC(=O)N1C[C@H](N(C)Cc2cncnc2)[C@H]2OCCC[C@H]21 — higher, 102.5%
- CN(Cc1ccco1)[C@@H]1CN(C(=O)c2ccnnc2)[C@@H]2CCCO[C@H]12.O=C(O)C(F)(F)F — lower, 0.1298%
- CN(Cc1ccco1)[C@@H]1CN(Cc2ccc(F)cc2)[C@@H]2CCCO[C@H]12.O=C(O)C(F)(F)F.O=C(O)C(F)(F)F — higher, 1.532%
- Cc1ccc(CN2C[C@H](N(C)Cc3cncnc3)[C@H]3OCCC[C@H]32)o1 — lower, -12.1%
- CN(Cc1ccco1)[C@@H]1CN(CC2CCOCC2)[C@@H]2CCCO[C@H]12.O=C(O)C(F)(F)F.O=C(O)C(F)(F)F — higher, 6.763%
- C1CCC(N2CCCN(c3nc(C4CC4)no3)CC2)C1 — higher, 19.76%
- CCCNC(=O)c1cc(Br)c2c(c1)OCCO2 — lower, -33.44%
- CCc1nc(CN2CCN(C(=O)C3CCCCC3)CC2)cs1 — higher, 4.149%
- O=C(CN1CCN(c2ccccc2F)CC1)Nc1ccc(Cl)cn1 — higher, 4.247%
- CCCS(=O)(=O)N1C[C@@H]2CN(Cc3ccoc3)CCO[C@@H]2C1.O=C(O)C(F)(F)F — higher, 45.1%
- CN(Cc1ccco1)[C@@H]1CN(C(=O)c2ccnnc2)C[C@@H]2CCCO[C@@H]21.O=C(O)C(F)(F)F — higher, 1.243%
- CN(Cc1cccnc1)[C@@H]1CN(C(=O)c2ccco2)[C@@H]2CCCO[C@H]12 — higher, 99.41%
- Cn1cc(C[C@H]2[C@H](N3CCOCC3)CCN2C(=O)c2ccc[nH]2)cn1 — lower, -3.493%
- CN(Cc1cncnc1)[C@H]1CN(C(=O)c2ccc[nH]2)[C@@H]2CCCO[C@@H]21 — higher, 103.1%
- CC(C)N(C)[C@@H]1CCN(C(=O)c2ccc[nH]2)[C@H]1Cc1cnn(C)c1 — lower, -2.599%
- O=S(=O)(NCC1COCCO1)c1ccc(C2CCCCC2)cc1 (configuration not stated) — lower, -20.85%
- CC1CN(Cc2cccc(CNC3CCCC3)c2)CCO1 (configuration not stated) — higher, 2.611%
- OC(CN1CCOCC1)c1cc(Cl)ccc1Cl (configuration not stated) — higher, 1.615%
- Cc1ccsc1C(=O)NCc1cccnc1N(C)CCc1ccccn1 — lower, -9.716%
- O=S(=O)(NCC1CCN(c2cnccn2)CC1)c1ccc(F)c(Cl)c1 — higher, 114.1%
- O=C(Oc1ccccc1)N1CCC(CNS(=O)(=O)c2cccnc2)CC1 — higher, 12.7%
- Cc1cccc(S(=O)(=O)NCC2CCN(c3cnccn3)CC2)c1 — higher, 113.6%
- CC(=O)c1ccc(S(=O)(=O)NCC2CCN(c3cnccn3)CC2)cc1 — higher, 109.4%
- O=S(=O)(NCC1CCN(c2cnccn2)CC1)c1c(F)cccc1F — lower, -13.03%
- Cc1cnc2c(S(=O)(=O)NCC3CCN(C4CC4)C3)cccc2c1 (configuration not stated) — lower, -24.19%
- O=S(=O)(NCC1CCN(c2ccccn2)CC1)c1ccccc1F — lower, -4.881%
- Cn1cc(S(=O)(=O)NCC2CCN(C(=O)Oc3ccccc3)CC2)cn1 — lower, -5.514%
- CN(C)c1nccc(CNS(=O)(=O)c2ccc(F)c(Cl)c2)n1 — lower, -4.41%
